The sample as a whole holds a higher share of hits than the screen did.
IL-1B inflam inh: qHTS for Inhibitors of Inflammasome Signaling: IL-1-beta AlphaLISA Primary Screen | THP-1 LPS/ATP IL-1B secretion, AlphaLISA, 16 h; hits give low values | activity change, % at 57.5 µM | 360,000 compounds, 4.7% hits | AID 743279, 2014; in the data active = activity change below about -50%; inconclusive = mostly about -30% to -49%
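Secreted IL-1B measured by AlphaLISA bead assay after 16 h compound exposure of THP-1 cells; compounds (final up to 57.5 uM) added 1 h before LPS (250 ng/mL) and ATP (1.25 mM) stimulation; lower signal means less secretion.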
TDP1 cell CPT: qHTS for Inhibitors of human tyrosyl-DNA phosphodiesterase 1 (TDP1): qHTS in cells in presence of CPT. Potency, µM (titrated, usually from 46.2 µM), for the others: at the top dose activity change, negative = growth inhibition, hits mostly inhibitors. chicken DT40 Tdp1-/-;hTDP1 cells + 20 nM CPT, ATP luminescence, 48 h. AID 686979, 2013. 420,000 compounds, 12% hits; also: potency is read from the fitted curve at half-maximal effect; nearly all actives have a fitted effect of over 55% in size
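Chicken DT40 Tdp1-/- cells stably complemented with human TDP1 were seeded at 400 cells/well in medium containing 20 nM camptothecin, exposed to pin-transferred compounds, and grown at 37 °C for at least 48 hr. Viability was read as ATP luminescence.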
DT40 TDP1 no CPT: qHTS for Inhibitors of human tyrosyl-DNA phosphodiesterase 1 (TDP1): qHTS in cells in absence of CPT | DT40 Tdp1-/- hTDP1 cells, no CPT, ATP luminescence, 48 h | Potency, µM (titrated, usually from 46.2 µM), for the others: top-dose activity change, negative = growth inhibition, hits mostly inhibitors | 420,000 compounds, 15% hits; also: potency is read from the fitted curve at half-maximal effect; nearly all actives have a fitted effect of over 55% in size
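Luminescent ATP content (CellTiter-Glo) served as the growth readout. Knockout chicken DT40 cells expressing human TDP1 were exposed to compounds without camptothecin for a minimum 48 hr at 37 °C.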
HT1080-NT tox: qHTS for induction of synthetic lethality in tumor cells producing 2HG: qHTS for the HT-1080-NT fibrosarcoma cell line; HT-1080-NT fibrosarcoma viability, CellTiter-Glo ATP luminescence, 48 h; 360,000 compounds, 1.6% hits; AID 686970, 2013; Potency, µM (doses to about 46.1 µM), for the others: at the top dose activity, negative = less viability, hits mostly cytotoxic;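 also: NT is the 2HG producing partner of a matched IDH1 knockdown line; potency is read from the fitted curve at half-maximal effect; 0% = DMSO-treated cells and -100% = media-only wells without cells; nearly all actives have a fitted effect of over 55% in size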
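Compounds were tested in concentration-response format on HT-1080-NT cells for 48 hours at 37 degrees C. Cell viability came from CellTiter-Glo luminescence; curves were classified by r2, response magnitude and activity.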
12-LOX inh: Primary qHTS assay for inhibitors of human arachidonate 12S-lipoxygenase (ALOX12): Round 2; Polyunsaturated fatty acid lipoxygenase ALOX12 (Homo sapiens), P18054; purified 12hLO, xylenol orange hydroperoxide absorbance; Potency, µM (doses to about 108 µM), without a hit: at the top dose activity change, negative = inhibition, actives largely listed as inhibitors; 580,000 compounds, 1.1% hits; AID 1671190, 2021; also: potency is read from the fitted curve at half-maximal effect
Target sequence (P18054 whole entry, looked up): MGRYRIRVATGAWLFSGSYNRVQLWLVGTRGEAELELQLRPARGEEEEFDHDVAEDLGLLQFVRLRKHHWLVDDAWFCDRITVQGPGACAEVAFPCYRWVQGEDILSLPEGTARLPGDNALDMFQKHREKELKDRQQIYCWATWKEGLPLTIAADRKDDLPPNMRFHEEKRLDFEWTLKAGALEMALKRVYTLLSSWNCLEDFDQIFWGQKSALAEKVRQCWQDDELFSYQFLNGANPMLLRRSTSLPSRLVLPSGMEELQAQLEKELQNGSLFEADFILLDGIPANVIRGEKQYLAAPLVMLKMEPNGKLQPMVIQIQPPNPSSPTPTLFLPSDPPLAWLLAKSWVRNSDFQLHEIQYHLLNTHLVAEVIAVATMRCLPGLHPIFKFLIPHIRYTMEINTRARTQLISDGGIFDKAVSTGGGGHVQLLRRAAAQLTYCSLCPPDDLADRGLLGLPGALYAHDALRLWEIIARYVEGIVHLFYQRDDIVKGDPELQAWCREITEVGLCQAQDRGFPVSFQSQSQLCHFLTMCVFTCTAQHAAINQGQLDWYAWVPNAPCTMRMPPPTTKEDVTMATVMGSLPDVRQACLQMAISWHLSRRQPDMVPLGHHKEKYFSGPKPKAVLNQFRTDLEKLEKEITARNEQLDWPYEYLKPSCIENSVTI
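Hydroperoxide product was detected by ferrous iron/xylenol orange as the 573 to 405 nm absorbance ratio. Arachidonic acid at 40 uM (final) was turned over for 30 min at room temperature by 150 nM human 12hLO, pH 7.0 Hepes buffer, after 15 min compound preincubation.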
HT1080 IDH1KD tx: qHTS for induction of synthetic lethality in tumor cells producing 2HG: qHTS for the HT-1080-IDH1KD cell line. AID 686971, 2013. Potency, µM (titrated, usually from 46.1 µM), without a hit: top-dose activity, negative = toxicity, usual class: cytotoxic. 360,000 compounds, 2% hits. HT-1080 IDH1 knockdown viability, ATP luminescence, 48 h;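 also: potency is read from the fitted curve at half-maximal effect; 0% = DMSO wells and -100% = cell-free medium wells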
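% activity derives from luminescence (CellTiter-Glo), normalised to DMSO and no-cell wells. HT-1080-IDH1KD cells, 750/well, had 48 h compound exposure at 37 °C.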
* hit, by the source's call; u = inconclusive; x = no result shown; [ ] = another dose, or the depositor's remark. Unless noted, calls follow the shape of the dose curve; as a rule, active = well fitted curve in the direction sought with a large enough effect; inconclusive = small, poorly fitted or top-dose-only effect, or another doubt; inactive = no such curve, though single readings can be large; an effect the other way counts as inactive or inconclusive. Unless noted, % is scaled to controls: 0 for no effect and ±100 for the full control effect.

SMILES | IL-1B inflam inh | TDP1 cell CPT | DT40 TDP1 no CPT | HT1080-NT tox | 12-LOX inh | HT1080 IDH1KD tx
Cc1cc(C[C@@H]2COC[C@@H]2NC(=O)CCn2c(C)cc3ccccc32)on1 | x | x | x | x | 115.8% | x
Cc1ccccc1NC(=O)c1c(C)oc2ccc(O)c(CN3CCOCC3)c12 | x | 20.6µM* | 23.1µM* | x | u | x
Cn1c(=O)c2c(nc(NCCc3ccccc3)n2Cc2ccc(F)cc2)n(C)c1=O | -5.3 | 3.66µM* | 5.17µM* | -14.7% | -7.6%[57.4 µM] | -25.1%
CSc1cccc(CN2CCCC(C(=O)Nc3cccc(-n4cccn4)c3)C2)c1 (stereo not drawn) | -65.9* | u | u | -10.5% | u | -8.1%
O=c1oc2cc(OS(=O)(=O)c3ccccc3)ccc2cc1-c1ccccc1 | x | x | x | x | 11.0% | x
COCCn1c(=O)sc2ccccc2c1=O | 64.7 | 20.6µM* | u | u | 4.6% | 12.3%
COc1ccc(CCNC(=O)C2CCC(=O)N(CC3CCCCC3)C2)cc1 (stereo not drawn) | 7.5 | u | -5.0% | -7.1% | 0.2% | -1.9%
Cc1ccc2c(c1)N(C(=O)N1CCC(C(=O)Nc3cccc(F)c3)CC1)CCO2 | x | u | 18.4µM* | x | 2.4% | x
O=C(CSc1cn(CC(=O)N2CCCC2)c2ccccc12)Nc1ccccc1C(F)(F)F | x | u | u | x | -11.1% | x
COC(=O)c1ccc(CSC2=NC[C@@H]3[C@@H]4C(=O)N(C)C(=O)[C@@H]4[C@](Cc4ccccc4)(C(=O)OC)N23)cc1 | -6.5 | 16.4µM* | u | -10.9% | -57.6% | -1.9%
O=C(COc1ccc2c3c(c(=O)oc2c1)CCC3)Nc1ccc(CCO)cc1 | -53.0* | -23.3% | 7.8% | 8.4% | 2.7% | 21.4%
CCCOc1cccc(C(=O)Nc2cc(NC(=O)c3ccco3)ccc2OC)c1 | -9.5 | u | u | 9.3% | -5.9% | 0.7%
Cc1nc(SC(C)c2cc(F)ccc2F)sc1CC(N)=O (stereo not drawn) | x | x | x | x | 1.4% | x
COc1ccc(CN2C(=O)C(C)Nc3ncnc(N4CCN(c5ccccn5)CC4)c32)cc1 (stereo not drawn) | -20.4 | u | 23.1µM* | u | -8.2% | -11.9%
CC[C@]1(C(=O)OC)[C@H]2C(=O)N(C)C(=O)[C@H]2[C@H]2CN=C(SCc3ccc(Cl)cc3)N21 | 0.0 | u | u | -2.1% | u | 3.6%
CN(C)CCCNc1oc(/C=C/c2cccs2)nc1C#N | x | x | x | x | -27.3% | x
NC(=O)/C(=C/c1ccco1)NC(=O)/C=C/c1ccccc1 | -22.3 | -1.9% | -5.7% | 10.7% | u | 13.7%
CC(C)c1ccc(NC(=O)C(Sc2ccccc2)c2ccccc2)cc1 (stereo not drawn) | x | x | x | x | -19.8% | x
N#Cc1nc(-c2ccccc2)oc1N1CCN(C(=O)c2cccs2)CC1 | x | x | x | x | -1.9% | x
O=C(c1ccc(COc2ccccc2Br)cc1)N1CCCCCC1 | -27.3 | u | 16.4µM* | 13.4% | -5.1% | 10.2%
COC(=O)C1=C(C)N(Cc2ccc(Br)cc2)C(=S)NC1c1ccc(OC)cc1 (stereo not drawn) | x | x | x | x | 44.7µM* | x
CC(C(=O)Nc1cc(C(F)(F)F)ccc1Cl)n1nnc2sc3c(c2c1=O)CCCC3 (stereo not drawn) | x | 23.1µM* | 16.4µM* | x | -6.7% | x
Cc1cc(C)c(S(=O)(=O)N2CCOC2CNC(=O)C(=O)NCCc2c[nH]c3ccccc23)c(C)c1 (stereo not drawn) | -8.3 | 25.9µM* | 18.4µM* | -16.5% | 4.2% | -4.4%
O=C(c1cccc(F)c1)N1CCC2(CC1)CCN(c1ccncc1)CC2 | x | 7.31µM* | 18.4µM* | x | -16.1%[57.4 µM] | x
CCN(CCCNC(=O)c1cc2c(=O)n(C)c3ccccc3c2s1)c1ccccc1 | x | u | 14.6µM* | x | 3.6% | x

Screens as filed in PubChem.
